The target in assay [1] is Cytochrome P450 2C9 (Homo sapiens) (UniProt P11712). Kind of assay: Cytochrome P450 Family 2 Subfamily C Member 9 (CYP2C9) small molecule antagonists: luciferase reporter qHTS assay (AID 1671198). As to activity change, negative = inhibition: series mostly up to about 120 µM. In a few lines:
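CYP2C9 activity was measured with a P450-Glo proluciferin substrate. Enzyme–substrate mix was held with compound for 10 min at room temperature, then NADPH regeneration solution was added for 1 h at 37C. Luciferin product was read as luminescence.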
In general terms: In a reporter assay the amount or activity of a reporter protein is the signal.

The target of assay [2] is Voltage-gated inwardly rectifying potassium channel KCNH2 (Homo sapiens) (UniProt Q12809). Kind of assay: Human Ether-a-go-go-Related Gene (hERG) channel small molecule antagonists: fluorescence cell-based qHTS assay (AID 1671200).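 As to activity change, negative = inhibition: hERG-expressing U2OS cells given a thallium stimulus after FluxOR II dye loading; series mostly up to about 77 µM.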 In a few lines: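 Kinetic two-minute fluorescence traces, sampled at 1 s, were collected following thallium stimulus of U2OS cells (1000 per well) that had been cultured overnight at 37 C and loaded with FluxOR II.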
For orientation: Block of hERG is tested as a sign of cardiac risk.

For assay [3], the target named is Cytochrome P450 3A4 (Homo sapiens) (UniProt P08684). In words: Cytochrome P450 Family 3 Subfamily A Member 4 (CYP3A4) small molecule antagonists: luciferase reporter qHTS assay (AID 1671201). As to activity change, negative = inhibition: series mostly up to about 120 µM. Summed up: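 Proluciferin-to-luciferin conversion by CYP3A4, NADPH-regenerated, 1 h RT; luminescence read as RLU. Ketoconazole as control.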

Records with an inconclusive call do not appear. Unmarked numbers belong to inactive results. The source made the active and inactive calls. Calls follow the shape of the dose curve; as a rule, active = well fitted curve in the direction sought with a large enough effect in the repeat runs; inconclusive = weak or mixed curves; inactive = no such curve, though single readings can be large; an effect the other way counts as inactive or inconclusive.
% is scaled to controls: 0 for no effect and ±100 for the full control effect; potency is read from the fitted curve at half-maximal effect.
Also: nearly all actives have a fitted effect of over 50% in size.

Cytochrome P450 2C9 (Homo sapiens), sequence (P11712 whole entry, looked up): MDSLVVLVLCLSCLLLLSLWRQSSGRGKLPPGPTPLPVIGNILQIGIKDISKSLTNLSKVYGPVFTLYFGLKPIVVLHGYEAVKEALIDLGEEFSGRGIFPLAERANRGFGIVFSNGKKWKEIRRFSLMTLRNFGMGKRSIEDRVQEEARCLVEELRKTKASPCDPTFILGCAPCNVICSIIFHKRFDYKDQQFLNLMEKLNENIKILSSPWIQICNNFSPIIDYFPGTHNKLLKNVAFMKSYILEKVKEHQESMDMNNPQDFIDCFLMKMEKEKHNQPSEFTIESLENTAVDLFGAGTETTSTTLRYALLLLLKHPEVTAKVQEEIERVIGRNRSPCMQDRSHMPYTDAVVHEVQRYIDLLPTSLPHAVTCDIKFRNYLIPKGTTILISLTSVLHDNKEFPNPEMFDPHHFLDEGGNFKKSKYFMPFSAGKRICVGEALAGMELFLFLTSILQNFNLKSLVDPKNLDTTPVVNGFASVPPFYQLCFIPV
Voltage-gated inwardly rectifying potassium channel KCNH2 (Homo sapiens), sequence (Q12809 whole entry, looked up): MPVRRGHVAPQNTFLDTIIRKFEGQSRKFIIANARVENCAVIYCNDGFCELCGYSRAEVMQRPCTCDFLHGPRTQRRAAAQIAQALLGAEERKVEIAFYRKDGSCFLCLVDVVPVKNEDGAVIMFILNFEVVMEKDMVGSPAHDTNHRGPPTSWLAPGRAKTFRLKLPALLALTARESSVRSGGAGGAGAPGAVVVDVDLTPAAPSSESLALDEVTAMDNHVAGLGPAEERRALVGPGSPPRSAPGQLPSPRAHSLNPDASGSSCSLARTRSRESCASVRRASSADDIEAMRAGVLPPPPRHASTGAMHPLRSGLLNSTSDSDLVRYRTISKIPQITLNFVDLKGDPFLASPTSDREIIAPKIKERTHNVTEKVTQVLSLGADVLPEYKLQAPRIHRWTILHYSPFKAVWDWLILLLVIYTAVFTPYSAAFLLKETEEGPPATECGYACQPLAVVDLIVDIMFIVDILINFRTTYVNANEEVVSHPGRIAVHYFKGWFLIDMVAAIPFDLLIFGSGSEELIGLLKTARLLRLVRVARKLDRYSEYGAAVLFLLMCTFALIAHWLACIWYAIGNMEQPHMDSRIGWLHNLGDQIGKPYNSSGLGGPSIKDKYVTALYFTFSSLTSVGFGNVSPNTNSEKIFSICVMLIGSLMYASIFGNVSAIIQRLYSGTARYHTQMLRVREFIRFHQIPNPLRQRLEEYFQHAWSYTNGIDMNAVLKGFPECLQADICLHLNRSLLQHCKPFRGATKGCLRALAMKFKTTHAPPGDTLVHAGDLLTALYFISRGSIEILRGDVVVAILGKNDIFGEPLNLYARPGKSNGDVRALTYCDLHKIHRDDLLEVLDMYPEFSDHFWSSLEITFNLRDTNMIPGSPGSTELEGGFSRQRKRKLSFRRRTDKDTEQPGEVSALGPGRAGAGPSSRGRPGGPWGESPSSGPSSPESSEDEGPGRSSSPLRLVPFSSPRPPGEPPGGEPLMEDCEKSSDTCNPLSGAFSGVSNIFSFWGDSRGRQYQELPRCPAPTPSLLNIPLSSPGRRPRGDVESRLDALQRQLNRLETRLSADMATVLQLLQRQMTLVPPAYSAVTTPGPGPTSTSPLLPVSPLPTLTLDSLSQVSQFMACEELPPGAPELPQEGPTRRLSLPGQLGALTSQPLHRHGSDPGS
Cytochrome P450 3A4 (Homo sapiens), sequence (P08684 whole entry, looked up): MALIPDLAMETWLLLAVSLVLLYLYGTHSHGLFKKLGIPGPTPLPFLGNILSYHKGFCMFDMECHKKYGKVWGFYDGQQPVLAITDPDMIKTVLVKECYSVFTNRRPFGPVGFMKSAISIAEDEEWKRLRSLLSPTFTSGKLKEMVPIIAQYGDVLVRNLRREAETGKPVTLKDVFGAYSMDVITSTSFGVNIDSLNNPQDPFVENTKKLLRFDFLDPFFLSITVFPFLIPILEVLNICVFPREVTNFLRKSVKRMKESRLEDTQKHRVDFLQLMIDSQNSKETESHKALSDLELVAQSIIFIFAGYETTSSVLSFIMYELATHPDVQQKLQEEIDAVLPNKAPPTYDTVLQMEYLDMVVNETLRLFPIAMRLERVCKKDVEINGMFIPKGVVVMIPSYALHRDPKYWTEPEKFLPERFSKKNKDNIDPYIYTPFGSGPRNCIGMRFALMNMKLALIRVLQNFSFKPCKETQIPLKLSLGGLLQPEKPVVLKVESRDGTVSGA

As to `C=CC/C=C/C/C=C/C/C=C/C`, the Potency result in assay [1], in assay [2] and in assay [3] was “inactive” in each case.

On to `COC(=O)CC(C)CCC=C(C)C` (stereo not given), for which the Potency entry in assay [1], in assay [2] and in assay [3] was “inactive” each time.

Regarding `CC1(C)COCN1`, the Potency entry in assay [1], in assay [2] and in assay [3] was “inactive” throughout.

With `OCCN1CN(CCO)CN(CCO)C1`, the Potency entry in assay [1] and in assay [3] was “inactive” throughout.

Consider `O=C1OC(=O)c2ccc3c4c(ccc1c24)C(=O)OC3=O`, for which the Potency result in assay [1], in assay [2] and in assay [3] was “inactive” throughout.

Take `CCCN(CCc1cccs1)[C@H]1CCc2c(O)cccc2C1`: in assay [1], the Potency was 15.5 µM (active). Moreover, in assay [3], the Potency entry is “inactive”.

`CCOCOCC`: the Potency entry in assay [1], in assay [2] and in assay [3] was “inactive” each time.

As for `CC(O)C#CC(C)O` (stereo not given), the Potency result in assay [1], in assay [2] and in assay [3] was “inactive” in each case.

As to `COC(=O)CC#N`, the Potency entry in assay [1], in assay [2] and in assay [3] was “inactive” each time.

With `O=Cc1ccc(F)cc1`, the Potency result in assay [1], in assay [2] and in assay [3] was “inactive” throughout.

Turning to `CCO[Si](CCCSSSSCCC[Si](OCC)(OCC)OCC)(OCC)OCC`, the results for the Potency in assay [1] and in assay [3] were 12.6 µM (active) and 2.83 µM (active), respectively. For the same molecule, in assay [2], the Potency result is “inactive”.

Regarding `CC1CNCC(C)O1` (stereo not given), the Potency result in assay [1], in assay [2] and in assay [3] was “inactive” in each case.

On to `COC(=O)[C@]1(C)CCC[C@@]2(C)[C@H]1CC=C1C=C(C(C)C)CC[C@@H]12`, for which the values for the Potency in assay [1] and in assay [3] were 31.7 µM (active) and 35.6 µM (active), respectively. For the same molecule, the Potency entry in assay [2] is “inactive”.

`Nc1ncnc2c1ncn2[C@@H]1O[C@H](COP(=O)(O)O)[C@@H](O)[C@H]1O`: the Potency entry in assay [1], in assay [2] and in assay [3] was “inactive” in each case.

For the molecule `CCCCCCCCCCCCCCNCCO`, the Potency result in assay [1] and in assay [3] was “inactive” each time.

Regarding `CCN(CC)CCCN(c1ccccc1)C1Cc2ccccc2C1`, the Potency result in assay [1] and in assay [3] was “inactive” each time. Besides, the Potency in assay [2] is 2.13 µM (active).

Regarding `c1cc(OCC2CO2)cc(OCC2CO2)c1` (stereo not given), the Potency was 39.6 µM (active) in assay [1] and 35.3 µM (active) in assay [3].

With `CCNc1nc(NC(C)CC)nc(OC)n1` (stereo not given), the Potency entry in assay [1], in assay [2] and in assay [3] was “inactive” each time.

With `CC1CCCNC1` (stereo not given), the Potency entry in assay [1], in assay [2] and in assay [3] was “inactive” in each case.

Take `C/C=C/CO`: the Potency result in assay [1], in assay [2] and in assay [3] was “inactive” in each case.

As to `CCCCCCOc1cc(C)c(O)c(C)c1C`, the Potency in assay [1] is 25.5 µM (active); in assay [3], 28.6 µM (active).

For the molecule `CCCCCCCCCCCCCCCCCO`, the values for the activity change, negative = inhibition in assay [1] and in assay [3] were -2.94% [at 23.6 µM] and 7.87% [at 23.6 µM], respectively.

For `CCCCCCCC(C)=O`, the Potency entry in assay [1], in assay [2] and in assay [3] was “inactive” each time.

For `CC(C)CCOCCC(C)C`, the Potency entry in assay [1], in assay [2] and in assay [3] was “inactive” each time.

As for `O=C(O)CCCCCCC(=O)O`, the Potency result in assay [1] and in assay [3] was “inactive” throughout.

Turning to `Clc1nc2ccccc2s1`, the Potency result in assay [1], in assay [2] and in assay [3] was “inactive” each time.

For `CCCCCCS`, the Potency result in assay [1], in assay [2] and in assay [3] was “inactive” throughout.

Take `CCC(=O)OCCc1ccccc1`: in assay [1], the Potency was 13.6 µM (active). Further, the Potency result in assay [2] and in assay [3] was “inactive” each time.

Consider `COc1ccccc1C=O`, for which the Potency entry in assay [1], in assay [2] and in assay [3] was “inactive” in each case.

Consider `CO[C@H]1C=CO[C@@]2(C)Oc3c(C)c(O)c4c(O)c(cc(O)c4c3C2=O)NC(=O)/C(C)=C\C=C/[C@H](C)[C@H](O)[C@@H](C)[C@@H](O)[C@@H](C)[C@H](OC(C)=O)[C@@H]1C`, for which the Potency was 10.1 µM (active) in assay [1] and 1.27 µM (active) in assay [3].

Consider `NCCCCCCNCCCCCCN`, for which the Potency entry in assay [1] was “inactive”. For the same molecule, the Potency in assay [3] was 3.5 µM (active).

Consider `Nc1ccc2cc3ccc(N)cc3nc2c1`, for which the Potency result in assay [1] and in assay [2] was “inactive” in each case. Besides, the Potency in assay [3] is 3.99 µM (active).

As for `C(=C/c1ccccc1)/c1ccccc1`, the Potency result in assay [1], in assay [2] and in assay [3] was “inactive” throughout.

The values above are taken from PubChem BioAssay (Tox21).
